GPR151 activ: activators of human GPR151, primary screen, cell-based, PathHunter beta-arrestin, luminescence; AID 1508602, 2020; G-protein coupled receptor 151 (Homo sapiens), Q8TDV0; PathHunter beta-arrestin GPR151 cells; 650,000 compounds, 1% hits; activation, % at 11.2 µM; in the data active means activation above about 4.9%;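 further: 0% = median of compound wells and 100% = cells with positive control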
TEAD-YAP inh: TEAD-YAP interaction inhibition, primary screen, TEAD-YAP interaction inhibitor project, luminescence, HEK-TIYL cells; TEAD-Gal4/YAP UAS-luciferase luminescence; inhibition, % at 9.12 µM; 640,000 compounds, 1.4% hits; in the data active means inhibition above about 32%;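 further: 0% = median of test compound wells and 100% = reference inhibitor wells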
FBW7 act: FBW7 E3 ligase activators, primary screen, biochemical, AlphaScreen, human; F-box/WD repeat-containing protein 7 (Homo sapiens), Q969H0; AlphaScreen FBW7–phospho-cyclin E peptide binding, activator screen; normalized activity (activation), % at 26.1 µM; 650,000 compounds, 0.13% hits; in the data active means normalized activity above about 1.9%;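 further: purified mutant Fbw7 with reduced substrate affinity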
MITF primary: MITF inhibitors, primary screen, biochemical, AlphaScreen, human. Microphthalmia-associated transcription factor (Homo sapiens), O75030. AlphaScreen MITF homodimerization, bead proximity signal. inhibition, % at 2.6 µM. 650,000 compounds, 0.91% hits; in the data active means inhibition above about 50%;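 further: 0% = vehicle wells with protein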
MITF inh conf: MITF inhibitors, retest of hits, confirmation, biochemical, AlphaScreen, triplicate | 4,700 compounds, 16% hits | AlphaScreen MITF homodimerization, biotin/His-MITF beads | inhibition, % at 2.6 µM | shares compounds with MITF primary;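 active means inhibition above a cutoff derived from the DMSO control wells, cut at about 28% in these data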;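 further: 0% = MITF dimer wells with DMSO only; inhibitors lower the bead chemiluminescence by keeping MITF from dimerizing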
AlphaScreen intf2: AlphaScreen optical interference compounds, counter-screen for MITF inhibitor project, biochemical, triplicate; shares compounds with MITF primary; LysRS AlphaScreen counterscreen, signal interference; inhibition, % at 2.6 µM; 4,700 compounds, 7.6% hits; AID 1259376, 2018;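 active means inhibition above a cutoff derived from the DMSO control wells, cut at about 30% in these data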
The depositor's hits bear a star; nt = not tested or not shown. Most compounds without a hit are left out; they make up all but 3.5% or so of the library.

SMILES	GPR151 activ	TEAD-YAP inh	FBW7 act	MITF primary	MITF inh conf	AlphaScreen intf2
COc1cccc(CN2CCN(Cc3ccc(OC)c4ccccc34)CC2)c1OC	2	-3	0	70*	7	13
COCCNCCCCOc1cc(C)ccc1C(C)(C)C	-1	-4	0	39	nt	nt
COc1ccccc1OCCCOc1ccc(C)cc1OC	-1	-37	0	2	nt	nt
CCOC(=O)CSc1ccc(C(=O)OCC)cc1[N+](=O)[O-]	-2	9	0	3	nt	nt
COc1ccc(CN2CCN(Cc3ccco3)CC2)c(OC)c1OC	-1	0	0	55*	4	0
COc1ccc(CCNc2nc(NCCCN3CCCC3=O)nc3c2ncn3-c2ccsc2)cc1	-2	7	0	16	nt	nt
CSc1ccc(CN2CCN(S(=O)(=O)Cc3ccccc3)CC2)cc1	0	14	0	72*	10	13
COc1cc2c(cc1NC(=O)c1ccccc1Cl)oc1ccccc12	0	-41	0	-14	nt	nt
O=S(=O)(NCCN1CCN(c2ccccc2F)CC1)c1ccccc1Cl	2	-5	0	72*	2	-4
CCOc1cc2c(cc1OC)C(c1cc3c(cc1Br)OCO3)NCC2 (stereo not given)	2	-2	0	-10	nt	nt
Cc1cc(C)c(C#N)c(SCC(=O)Nc2ccccc2C(=O)O)n1	2	8	1	10	nt	nt
C=CCNCCOCCOc1cccc(Br)c1	-1	0	0	60*	2	4
CC(=O)N1CCc2cc(Br)cc(S(=O)(=O)N(C)Cc3ccccc3)c21	2	1	0	-6	nt	nt
COc1cc(CN2CCN(S(=O)(=O)c3ccccc3)CC2)cc(OC)c1OC	0	-5	0	42	nt	nt
O=C(CSc1nc2sc3c(c2c(=O)n1C1CCCCC1)CCCC3)c1ccc(Cl)cc1	-1	0	1	-17	nt	nt
Cn1c(=O)c2c(SCC(=O)N3CCc4ccccc43)ccnc2n(C)c1=O	-1	-4	1	6	nt	nt
COc1ccc(CN(C)CCc2ccccn2)c(OC)c1	-1	2	0	77*	4	3
CCCN1CCC(NCc2ccccc2C(F)(F)F)CC1	0	9	0	55*	-3	-2
Nc1nc(Nc2ccccc2)cc(-c2ccc(N3CCOCC3)nc2)n1	1	-49	0	6	nt	nt
CC(C)CC(=O)N1CCN(c2ccc(-c3ccccn3)nn2)CC1	-3	-5	-2	125*	114*	101*
CCCOc1ccc(/C=C/C(=O)NCc2ccco2)cc1	-2	-26	1	-8	nt	nt
CCOc1ccc2c(c1)/C(=C1/SC(C(C)=O)=C(c3ccccc3)S1)C(=S)C(C)(C)N2	-1	4	0	7	nt	nt
COc1cc(C2C(C#N)=C(N)Oc3n[nH]c(-c4ccc(Br)cc4)c32)cc(OC)c1OC (stereo not given)	1	-9	-1	-12	nt	nt
CN1CCN(CC(=O)NCc2ccc3c(c2)OCO3)CC1	0	10	0	83*	6	18
O=C(/C=C/c1cccs1)N1CCN(c2ccc(-c3ccccn3)nn2)CC1	1	-8	-1	56*	104*	101*
Cc1ccc(C)c(CN2CCc3nnc(CCNC(=O)C4CCOCC4)n3CC2)c1	0	12	0	2	nt	nt
O=S(=O)(c1ccc(F)cc1)N1CCN(Cc2cccc(Br)c2)CC1	0	7	0	60*	6	6
COc1ccc(C(=O)NC(=S)NC2CCS(=O)(=O)C2)cc1 (stereo not given)	0	2	0	38	nt	nt

Source: PubChem BioAssay (The Scripps Research Institute Molecular Screening Center)
